Assay outcomes from PubChem.
ELG1 repair inh: inhibitors of ELG1-dependent DNA repair in HEK293T cells. Potency, µM (highest dose often 46.1 µM), for the others: at the highest dose activity change, negative = inhibition, hits mostly inhibitors. 330,000 tested, 2.3% active. HEK293T ELG1-luciferase reporter, luminescence, 16 h; DNA damage induced by 5-fluorouridine. AID 504467; also: % is scaled to controls: 0 for no effect and ±100 for the full control effect; nearly all actives have a fitted effect of over 55% in size
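Reporter activity after DNA damage by 5-fluorouridine is monitored. Compound-treated cells incubate 16 hr at 37 °C, then ONE-Glo is added for 30 min before luminescence reading.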
SW480 rereplic: induces DNA re-replication in SW480 colon adenocarcinoma cells | SW480 DNA re-replication, Hoechst DNA content imaging, 48 h | Potency, µM (series often up to 46.1 µM), for inactives: top-dose re-replication activation, usual class: activators | 340,000 tested, 1.8% active | AID 624297; also: % of control where 0% means no effect; nearly all actives have a fitted effect of over 55% in size
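SW480 cells exposed to compounds for 48 hr at 37 C, 5% CO2, then Hoechst-stained 40 min. Nuclear DNA content imaged by fluorescence scanning (405 nm excitation, 500-530 nm emission); re-replication scored as increased high-intensity nuclei.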
MCF10A rerep: DNA re-replication induction in MCF 10a cells; 350,000 tested, 2.9% active; Potency, µM (highest dose often 46.1 µM), without a hit: at the top dose activity, positive = re-replication, most hits filed as activators; AID 624296; MCF 10A DNA re-replication, Hoechst nuclear intensity, 48 h; also: % of control where 0% means no effect; nearly all actives have a fitted effect of over 50% in size
KB-3-1 cytotox: kills parental KB-3-1 adenocarcinoma cells; 400,000 tested, 1.4% active; AID 1347075; Potency, µM (top dose mostly 46.1 µM), actives largely listed as cytotoxic; KB-3-1 viability, CellTiter-Glo ATP luminescence, 72 h; also: % is scaled to controls: 0 for no effect and ±100 for the full control effect; nearly all actives have a fitted effect of over 60% in size
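Here the drug-naive KB-3-1 line serves as comparator for MDR sub-line selectivity; cells received compound titrations, 72 h at 37 °C, then CellTiter-Glo readout.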
KB-V1 MDR tox: KB-V1 MDR subline cytotoxicity | Potency, µM (highest dose often 46.1 µM), actives largely listed as cytotoxic | KB-V1 MDR cells viability, CellTiter-Glo, 72 h | 400,000 tested, 3.4% active | AID 1347076; also: % is scaled to controls: 0 for no effect and ±100 for the full control effect; nearly all actives have a fitted effect of over 60% in size
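Cells of the MDR subline KB-V1 are plated, dosed with compound at multiple concentrations, and incubated 72 h at 37 degrees C; CellTiter-Glo is then added and luminescence read after 10 min.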
An asterisk follows results filed as active; i = inactive; ? = inconclusive; / = no result shown; [ ] = dose if it differs, or a comment. Rows were chosen to be rich in hits. Some 8.2% of all compounds tested hit in one or more screens of this group. Calls follow the shape of the dose curve; as a rule, active = well fitted curve in the direction sought with a large enough effect; inconclusive = small, poorly fitted or top-dose-only effect, or another doubt; inactive = no such curve, though single readings can be large; an effect the other way counts as inactive or inconclusive. Potency is read from the fitted curve at half-maximal effect.

SMILES	ELG1 repair inh	SW480 rereplic	MCF10A rerep	KB-3-1 cytotox	KB-V1 MDR tox
CCOC(=O)c1c(-c2cccs2)csc1NC(=O)CN1CC(C)OC(C)C1 (centres undefined)	?	?	20.6µM*	i	i
O=[N+]([O-])c1ccc(Cl)cc1N/N=C/c1ccncc1	-4.4%	-1.6%	13.8%	i	i
CNC(=O)COC(=O)/C=C/c1nc2ccccc2s1	?	?	0.651µM*	i	i
CC(=O)Nc1ccnc(-c2cccnc2)n1	-16.0%	-5.6%	2.4%	i	i
Cc1c(C(=O)Nc2nccs2)sc2nc(-c3cccs3)cc(C(F)(F)F)c12	?	?	?	9.2µM*	?
COC(=O)/C(C#N)=C/c1c(N2CCN(c3ccccc3)CC2)nc2c(C)cccn2c1=O	?	-3.0%	0.3%	i	i
Cc1ccc(-c2noc(CCC(=O)N3CCCc4ccccc43)n2)cc1	?	-2.9%	14.3%	i	23.1µM*
CC1(C(=O)NS(=O)(=O)c2cccc(OC(F)F)c2)CCN1C(=O)Cc1cccs1 (centres undefined)	/	/	/	i	i
CCSc1nnc(NS(=O)(=O)c2ccc(C)cc2)s1	6.4%	-0.2%	-3.3%	i	i
O=C(CCNS(=O)(=O)c1ccc(Br)s1)N1CCCCC1	-8.0%	-8.1%	0.6%	i	i
COc1ccc(CNC(=O)c2c(N)n(CCCN3CCOCC3)c3nc4ccccc4nc23)cc1	20.6µM*	2.59µM*	?	i	?
COc1cc(/C=C/C(=O)c2ccc3c(c2)OCCO3)cc(Br)c1OCC(=O)N(C)C	?	4.61µM*	?	5.17µM*	2.31µM*
C=CCNC(=O)/C(C#N)=C/c1c(N2CCN(c3ccccc3)CC2)nc2c(C)cccn2c1=O	-15.6%	1.3%	?	i	i
CS(=O)(=O)c1nc(-c2ccccc2)cc(C(F)(F)F)n1	?	?	2.59µM*	?	?
CC(Sc1ccc(Cl)cc1)C(=O)NNC(=O)c1ccccc1O (centres undefined)	?	?	17.1%	?	i
COc1ccc(CCNc2nc(-c3ccccn3)cs2)cc1OC	18.3µM*	19.5%	7.8%	i	i
CCCCOCCCNC(=O)C[C@@H]1C[C@@]2(C(=O)OCC)CCC=C2N(Cc2ccc(Cl)cc2Cl)C1=O	/	/	/	?	18.4µM*
CC(=O)c1ccccc1NC(=O)c1cc(S(=O)(=O)N2CCOCC2)ccc1N1CCCC1	?	5.1%	0.4%	i	i
CC1Cc2ccccc2N1C(=O)CN1CCC(n2nnc3cc(C(F)(F)F)ccc32)CC1 (centres undefined)	20.6µM*	10.1%	-4.3%	?	i
Fc1ccc(NCc2nnc(SCc3nnc(-c4ccccc4)o3)n2Cc2ccccc2)cc1	15.8µM*	3.5%	6.3%	i	?
O=c1c2ccccc2[nH]c2ccc(F)cc12	?	16.4µM*	9.2µM*	i	i
CCOC(=O)c1c(CSC(=N)N)n(-c2ccc(C)cc2)c2cc(Br)c(OC(C)=O)cc12	?	-4.8%	?	i	i
COc1ccc(C(=O)/C=C/c2ccc(OC)c(Cn3nnc4ccccc43)c2)cc1	?	/	16.4µM*	i	?
C=CCN(CC=C)Cc1cc(=O)oc2cc(OC)ccc12	/	/	/	i	i
CC(NC(=O)c1ccccc1NC(=O)CN1CCc2ccccc2C1)c1ccccc1 (centres undefined)	13µM*	?	25.9µM*	?	18.4µM*
SMILES	ELG1 repair inh	SW480 rereplic	MCF10A rerep	KB-3-1 cytotox	KB-V1 MDR tox
CCSc1nc(-c2ccccc2)c(C#N)c(=O)[nH]1	21.6%	19.7%	7.31µM*	i	i
COc1ccc(CCNc2nc(-c3ccc(O)cc3)cs2)cc1OC	23.1µM*	-19.9%	?	i	i
COc1ccc(-c2c(-c3ccc4c(c3)OCO4)noc2-c2ccsc2)cn1	/	/	/	i	?
N#Cc1cn(CCOc2ccc(F)cc2)c2ccccc12	?	-0.5%	?	?	i
COc1ccc(C)cc1Cn1nnc2ccccc21	10.7%	12.4%[9.22 µM]	11.1%	i	i
CC(C)NCC(=O)C12CC3CC(CC(C3)C1)C2	?	-3.5%	13.6%	i	i
COCCNc1nc2c(c(=O)n(C)c(=O)n2C)n1CCCc1ccccc1	/	/	/	i	16.4µM*
C/C(=N\N=C(c1ccccc1)c1ccccc1)c1cccs1	14.4%	-2.2%	15.7%	i	i
COc1ccc(-c2cc(C(=O)NNC(=S)NC(=O)c3c(-c4ccccc4)noc3C)[nH]n2)cc1	?	?	10.4%	?	?
COc1cc(OC)cc(C(=O)Nc2sc3c(c2C(N)=O)CCC3)c1	?	?	0.581µM*	i	i
CCN(CC(=O)Nc1ccc(NC(C)=O)cc1)C(=O)C1(c2ccc(Cl)cc2)CCC1	/	/	/	i	i
Cc1cc(C)nc(SCC(=O)c2ccc(O)c(O)c2)n1	5.3%	-3.5%	-7.1%	i	i
O=C(Nc1ccc2nc3n(c(=O)c2c1)CCCCC3)c1cc([N+](=O)[O-])ccc1F	?	16.4µM*	14.6µM*	?	i
CCOC(=O)N1CCN(CC(=O)Nc2ccc([N+](=O)[O-])cc2C(=O)Nc2ccccc2F)CC1	7.31µM*	-86.2%	13.3%	i	i
O=Cc1ccc(CS)cc1	/	/	/	i	i
CCN1CCN(C(=O)C2CCN(Cc3nc(-c4cccc(Cl)c4)oc3C)CC2)CC1	5.2%	-3.6%	7.3%	i	i
CC(=O)N/C(=C\c1ccccc1)C(=O)OCC(=O)N(C)C1CCCCC1	-2.1%	?	-86.2%	i	16.4µM*
CCCSC1=NC2(CCN(C(=O)NC3CCCCC3)CC2)N=C1c1ccc(OC)cc1	/	/	/	i	i
CC(C)Oc1ccc(C(=O)Nc2ccc3oc(-c4ccncc4)nc3c2)cc1	/	/	/	?	i
COc1ccc(/C=C/C(=O)c2cc(F)ccc2OC(=O)c2ccccc2)cc1OC	/	1.3µM*	?	?	?
COc1ccc(Cc2c(-c3ccc(Cl)cc3)nc3cc(C)c(Br)c(C)n23)c(C)c1	/	/	/	i	?
CNc1nc2c(c(=O)n(C)c(=O)n2C)n1Cc1ccccc1	-2.4%	-0.6%	2.2%	i	i
CCOc1ccc(CNS(=O)(=O)c2ccc3c(c2)CC(C)N3C(C)=O)cc1OC (centres undefined)	/	/	/	i	i
Cc1cc(N2CCN(S(=O)(=O)c3ccc(Cl)c(Cl)c3)CC2)c2ccccc2n1	?	7.3%	?	20.6µM*	?
CSCCC(NS(=O)(=O)c1ccc2ccccc2c1)C(=O)OCC(=O)c1ccc(C(C)C)cc1 (centres undefined)	?	?	-2.1%	i	18.4µM*
COc1nc(Nc2ccccc2F)nc(OC)n1	7.8%	?	-7.8%	?	?
